Data: PubChem BioAssay (NCATS)
“And” between values parts separate entries of the source, which are not always exact repeats. Equal values may be shown once. Values without a mark were called inactive. Results filed as inconclusive are left out. Entries that show only a call come without a potency. The source made the active and inactive calls. Unless noted, calls follow the shape of the dose curve; as a rule, active = well fitted curve in the direction sought with a large enough effect; inconclusive = small, poorly fitted or top-dose-only effect, or another doubt; inactive = no such curve, though single readings can be large; an effect the other way counts as inactive or inconclusive.

What was measured:
[1] = Cell Viability - HUV-EC-C (AID 542); also: nearly all actives have a fitted effect of over 35% in size; also: potency is read from the fitted curve at half-maximal effect
Method in brief: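 HUV-EC-C normal human vascular endothelial cells, 1000 cells/well, pre-incubated 5 hr at 37 °C, then exposed to compounds for 40 hr at 37 °C in complete medium. Viability measured as intracellular ATP by CellTiter-Glo luminescence; AC50 from Hill fits.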

[2] = Cell Viability - H-4-II-E (AID 543); also: nearly all actives have a fitted effect of over 35% in size; also: potency is read from the fitted curve at half-maximal effect
Method in brief: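 Rat hepatoma H-4-II-E cells (1500/well) were plated, incubated 5 hr at 37 °C, then exposed to compounds for 40 hr at 37 °C. Cellular ATP was read by CellTiter-Glo luminescence; AC50 came from Hill-equation fits of concentration-response data.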

[3] = Cell Viability - SH-SY5Y (AID 544); also: nearly all actives have a fitted effect of over 55% in size; also: potency is read from the fitted curve at half-maximal effect
Method in brief: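 Human neuroblastoma SH-SY5Y cells (1500/well) in complete medium were exposed to compounds for 40 hr at 37 °C; intracellular ATP was then quantified by CellTiter-Glo luminescence after 20 min at room temperature. AC50 came from Hill-equation concentration-response fits.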

[4] = Cell Viability - Renal Proximal Tubule (AID 545); also: nearly all actives have a fitted effect of over 40% in size; also: potency is read from the fitted curve at half-maximal effect
Method in brief: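 Primary rat renal proximal tubule cells (1000/well) were treated with compounds for 40 hr at 37 °C in complete medium. Intracellular ATP was measured by CellTiter-Glo luminescence, and AC50 values came from Hill-equation fits of concentration-response data.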

[5] = Cell Viability - Mesenchymal (AID 546);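 also: cells exposed to compound for 40 hours before reading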; also: potency is read from the fitted curve at half-maximal effect
Method in brief: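 AC50 values reflect the drop in intracellular ATP in a human kidney mesenchymal line derived from normal glomeruli. Treatment lasts 40 hr at 37 °C in complete medium, and the signal comes from CellTiter-Glo luminescence.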

[6] = Cellular Toxicity (caspase-3) HepG2 (AID 654);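 also: cells exposed to compound for 16 hours before reading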
Method in brief: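 HepG2 cells (1500/well) in complete medium were treated with compounds for 16 hr at 37 °C. Caspase-3/7 activity was then read as luminescence from peptide-aminoluciferin cleavage. AC50 came from Hill fits, normalized to DMSO and 100 uM tamoxifen.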

[7] = Cellular Toxicity (caspase-3) Jurkat (AID 655);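 also: cells exposed to compound for 16 h at 37 °C before reading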
Method in brief: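 Jurkat cells (5000/well) in complete medium were treated with compounds for 16 hr at 37 °C, then Caspase-Glo 3/7 luminescence was read after 20 min at room temperature. Data normalized to DMSO (basal) and 100 uM tamoxifen (100%); AC50 from Hill fit.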

[8] = Cellular Toxicity (caspase-3) HUV-EC-C (AID 656)
Method in brief: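 HUV-EC-C endothelial cells, 1000/well, were pre-incubated 5 hr at 37°C, then exposed to compounds for 16 hr at 37°C. Caspase-Glo 3/7 luminescence was read after 20 min at room temperature. AC50 came from Hill fits, normalized to DMSO and 100 uM tamoxifen.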

[9] = Cellular Toxicity (caspase-3) SHSY5Y (AID 657)
Method in brief: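 SH-SY5Y human neuroblastoma cells (1500/well) were treated with compounds for 16 h at 37 °C, then Caspase-Glo 3/7 luminescence was read after 1 h at room temperature. Data normalized to DMSO and 10 uM staurosporine; AC50 from Hill fits.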

[10] = Cellular Toxicity (caspase-3) BJ (AID 658)
Method in brief: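 Readout: Caspase-Glo 3/7 luminescence increase in BJ cells after 16 hr treatment at 37 °C. Staurosporine and tamoxifen served as positive controls; AC50 values came from Hill modelling of data normalized to DMSO and 10 uM staurosporine.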

[11] = Cellular Toxicity (caspase-3) MRC-5 (AID 659)
Method in brief: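 Concentration-dependent caspase 3/7 activation is measured in human normal lung fibroblasts (MRC-5) following 16-hour treatment. AC50 values come from standard Hill-equation modeling of luminescence normalized to DMSO and 10 uM staurosporine.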

[12] = Cellular Toxicity (caspase-3) Mesangial (AID 660);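 also: cells exposed to compound for 16 h before the caspase read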
Method in brief: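 Human renal glomerular mesangial cells (1000/well) were treated with compounds for 16 h at 37 °C in complete medium, then caspase 3/7 activity was read by Caspase-Glo luminescence. Data were normalized to DMSO and 100 uM tamoxifen; AC50 from Hill fits.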

[13] = Cellular Toxicity (caspase-3) SK-N-SH (AID 661)
Method in brief: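 SK-N-SH human neuroblastoma cells (1500/well) were treated with compounds for 16 hr at 37 °C in complete medium; caspase 3/7 activity was read by Caspase-Glo luminescence. AC50 came from Hill fits of data normalized to DMSO and 10 uM staurosporine.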

[14] = Cellular Toxicity (caspase-3) Hek293 (AID 664);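 also: cells exposed to compound for 16 h at 37 °C before readout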
Method in brief: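 HEK293 cells were exposed to compounds in complete medium for 16 hr at 37 °C, then caspase-3/7 activity was read by Caspase-Glo 3/7 luminescence after 20 min at room temperature. Data normalized to DMSO and 100 uM tamoxifen; AC50 from Hill fits.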

[15] = Cellular Toxicity (caspase-3) N2a (AID 665);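 also: compound exposure lasted 16 h at 37 °C before readout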
Method in brief: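 Mouse N2a neuroblastoma cells (1500/well) were treated with compounds for 16 h at 37 °C, then caspase-3/7 activity was read by Caspase-Glo luminescence after 1 h at room temperature. Data were normalized to DMSO and 10 uM staurosporine; AC50 from Hill fits.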

[16] = Cellular Toxicity (caspase-3) NIH 3T3 (AID 666);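 also: caspase signal read after 16 h compound exposure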
Method in brief: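 Mouse NIH 3T3 fibroblasts (1000 cells/well) were treated with compound for 16 hr at 37°C in complete medium; caspase-3/7 activity was read by Caspase-Glo luminescence. Normalized to DMSO and 100 uM tamoxifen; AC50 from Hill fits.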

[17] = Cell Viability - NIH 3T3 (AID 541); also: nearly all actives have a fitted effect of over 25% in size; also: potency is read from the fitted curve at half-maximal effect
Method in brief: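 NIH 3T3 mouse embryo fibroblasts (1000 cells/well) were plated in complete medium and treated with compound for 40 hr at 37 °C. Viability was read as intracellular ATP by CellTiter-Glo luminescence; AC50 values came from Hill-equation fits of concentration-response data.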

[18] = molecular target: Mitogen-activated protein kinase 10 (Mus musculus) (UniProt Q61831); assay: JNK3 AlphaScreen Assay (AID 530; active = well fitted curve in either direction with a large enough effect, not every such curve was filed as active;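 also: kinase came from lysate of stimulated human HepG2 cells; signal reports phosphorylation of biotinylated GST-cJun 1-79 at Ser73 with 10 µM ATP; series mostly up to about 57 µM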)
Method in brief: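 Room-temperature AlphaScreen kinase assay; pre-activated HepG2 lysate as JNK3 source, biotin-GST-cJun(1-79) substrate, 10 uM ATP, compound 15 min preincubation.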

[19] = molecular target: Glucocorticoid receptor (Homo sapiens) (UniProt P04150); assay: GR-EFC Redistribution (AID 451; calls by dose curve; also: potency is read from the fitted curve at half-maximal effect); conditions: CHO-K1 GR-EFC translocation, beta-gal luminescence, 2 h
Method in brief: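 Translocation of GR-ED fusion to nuclear EA restores b-gal, read by luminescence after 1 h room-temperature detection. Engineered CHO-K1 biosensor cells, 1,000/well, exposed 2 h at 37 C to titrations up to 46 uM final.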

[20] = molecular target: 3',5'-cyclic-AMP phosphodiesterase 4B (Homo sapiens) (UniProt Q07343); assay: qHTS Assay for Inhibitors of PDE-IV (AID 607; active = well fitted activation curve with a large enough effect in the main read-out, with a control signal flat, not every such curve was filed as active)
Method in brief: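 HEK293 ACTOne cells with CNG channel (1000/well), endogenous PDE4; membrane potential dye, compounds up to 22.9 uM final. Fluorescence Ex 535/Em 590; RO 20-1724 (100 uM final) as reference.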

Glucocorticoid receptor (Homo sapiens), sequence (P04150 whole entry, looked up, the tested form may be a part): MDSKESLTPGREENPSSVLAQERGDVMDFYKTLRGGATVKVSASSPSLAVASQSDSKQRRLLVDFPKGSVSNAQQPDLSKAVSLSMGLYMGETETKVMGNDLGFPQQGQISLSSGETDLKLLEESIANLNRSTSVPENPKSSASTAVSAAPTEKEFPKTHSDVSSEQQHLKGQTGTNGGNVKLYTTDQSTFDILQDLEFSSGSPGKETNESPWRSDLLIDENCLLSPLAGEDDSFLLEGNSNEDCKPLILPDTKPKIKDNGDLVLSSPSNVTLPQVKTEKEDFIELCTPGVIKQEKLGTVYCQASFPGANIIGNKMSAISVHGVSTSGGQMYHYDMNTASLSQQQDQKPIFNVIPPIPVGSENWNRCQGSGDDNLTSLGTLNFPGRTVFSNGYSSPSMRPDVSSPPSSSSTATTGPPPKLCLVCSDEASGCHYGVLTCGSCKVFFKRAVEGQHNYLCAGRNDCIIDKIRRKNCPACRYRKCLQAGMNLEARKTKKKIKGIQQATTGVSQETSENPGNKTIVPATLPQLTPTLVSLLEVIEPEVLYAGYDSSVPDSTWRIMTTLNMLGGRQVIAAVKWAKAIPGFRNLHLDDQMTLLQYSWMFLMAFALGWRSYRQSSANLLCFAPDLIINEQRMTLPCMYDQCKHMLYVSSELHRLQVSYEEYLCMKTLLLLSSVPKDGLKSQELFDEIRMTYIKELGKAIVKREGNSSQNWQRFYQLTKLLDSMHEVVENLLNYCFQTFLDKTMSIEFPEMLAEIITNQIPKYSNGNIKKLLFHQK
3',5'-cyclic-AMP phosphodiesterase 4B (Homo sapiens), sequence (Q07343 whole entry, looked up): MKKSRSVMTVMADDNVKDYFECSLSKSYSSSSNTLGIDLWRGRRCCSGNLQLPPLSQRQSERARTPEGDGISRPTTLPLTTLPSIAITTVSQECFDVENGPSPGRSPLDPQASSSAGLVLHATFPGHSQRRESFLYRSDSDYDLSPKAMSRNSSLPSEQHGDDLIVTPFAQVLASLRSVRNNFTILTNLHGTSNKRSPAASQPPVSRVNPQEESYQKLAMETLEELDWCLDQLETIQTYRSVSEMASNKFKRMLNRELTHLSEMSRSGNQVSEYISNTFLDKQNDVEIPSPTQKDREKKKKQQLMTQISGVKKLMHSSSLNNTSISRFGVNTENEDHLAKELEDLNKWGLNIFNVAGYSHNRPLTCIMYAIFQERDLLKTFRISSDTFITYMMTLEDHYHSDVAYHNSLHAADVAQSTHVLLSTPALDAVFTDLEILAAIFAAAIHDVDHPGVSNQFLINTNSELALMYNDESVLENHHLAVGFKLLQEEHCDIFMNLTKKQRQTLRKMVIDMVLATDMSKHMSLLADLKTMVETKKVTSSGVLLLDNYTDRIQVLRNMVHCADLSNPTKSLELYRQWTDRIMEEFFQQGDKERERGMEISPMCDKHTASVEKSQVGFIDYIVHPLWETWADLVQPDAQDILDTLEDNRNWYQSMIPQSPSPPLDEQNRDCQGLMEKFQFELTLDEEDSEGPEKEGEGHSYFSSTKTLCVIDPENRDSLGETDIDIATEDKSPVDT

| Compound | Potency [1] | Potency [2] | Potency [3] | Potency [4] | Potency [5] | outcome [6] | outcome [7] | outcome [8] | outcome [9] | outcome [10] | outcome [11] | outcome [12] | outcome [13] | outcome [14] | outcome [15] | outcome [16] | Potency [17] | outcome [18] | Potency [19] | Potency [20] |
| --- | --- | --- | --- | --- | --- | --- | --- | --- | --- | --- | --- | --- | --- | --- | --- | --- | --- | --- | --- | --- |
| O=S(=O)(c1ccc(Cl)cc1)c1ccc(Cl)cc1 | inactive | inactive | inactive | inactive | inactive | inactive | inactive | inactive | inactive | inactive | inactive | inactive | inactive | inactive | inactive | inactive | – | – | – | – |
| COc1ccc(C(c2ccc(OC)cc2)C(Cl)(Cl)Cl)cc1 | inactive | – | – | – | inactive | inactive | inactive | inactive | inactive | inactive | inactive | inactive | inactive | inactive | inactive | inactive | inactive | – | – | – |
| Nc1ccc(Cl)cc1 | inactive | inactive | inactive | inactive | inactive | inactive | inactive | inactive | inactive | inactive | inactive | inactive | inactive | inactive | inactive | inactive | inactive | inactive | – | – |
| CNCCc1ccc(O)c(O)c1 | – | – | – | – | – | – | – | – | – | – | – | – | – | – | – | – | – | inactive | > 46 µM | inactive |
| Nc1ccc(Cl)cc1N | inactive | inactive | – | inactive | inactive | – | – | inactive | inactive | inactive | inactive | inactive | inactive | inactive | inactive | inactive | 0.631 µM (active) | inactive | – | – |
| CNCCc1c[nH]c2ccc(O)cc12 | – | – | – | – | – | – | – | – | – | – | – | – | – | – | – | – | – | inactive | > 46 µM | inactive |
| C=CC(=O)NCNC(=O)C=C | inactive | inactive | inactive | inactive | inactive | inactive | inactive | inactive | inactive | inactive | inactive | inactive | inactive | inactive | inactive | inactive | inactive | inactive | – | – |
| O=[N+]([O-])c1cc([N+](=O)[O-])c2ccccc2c1 | inactive | – | inactive | inactive | inactive | inactive | inactive | inactive | inactive | inactive | inactive | inactive | inactive | inactive | inactive | inactive | inactive | – | – | – |
| Cc1cc(O)ccc1Cl | inactive | inactive | inactive | inactive | inactive | inactive | inactive | inactive | inactive | inactive | inactive | inactive | inactive | inactive | inactive | inactive | inactive | inactive | – | – |
| CCOCCOC(C)=O | inactive | inactive | inactive | inactive | inactive | inactive | inactive | inactive | inactive | inactive | inactive | inactive | inactive | inactive | inactive | inactive | inactive | inactive | – | – |
| CCCCOC(=O)c1ccccc1C(=O)OCc1ccccc1 | inactive | inactive | inactive | inactive | inactive | inactive | inactive | inactive | inactive | inactive | inactive | inactive | inactive | inactive | inactive | inactive | inactive | – | – | – |
| CC[C@@]1(O)C(=O)OCc2c1cc1n(c2=O)Cc2cc3ccccc3nc2-1 | – | – | – | – | – | – | – | – | – | – | – | – | – | – | – | – | – | inactive | > 46 µM and > 20.6 µM | inactive |
| CN(C)NC(=O)CCC(=O)O | inactive | inactive | inactive | inactive | inactive | inactive | inactive | inactive | inactive | inactive | inactive | inactive | inactive | inactive | inactive | inactive | inactive | inactive | – | – |
| CCCN1CCO[C@@H]2c3cc(O)ccc3OC[C@@H]21 | – | – | – | – | – | – | – | – | – | – | – | – | – | – | – | – | – | inactive | > 46 µM | inactive |
| O=[N+]([O-])c1c2ccccc2cc2ccccc12 | inactive | inactive | – | inactive | inactive | inactive | inactive | inactive | inactive | inactive | inactive | inactive | inactive | inactive | inactive | inactive | inactive | inactive | – | – |
| CC(C)(O)C(=O)Nc1ccc([N+](=O)[O-])c(C(F)(F)F)c1 | inactive | – | inactive | inactive | inactive | inactive | inactive | inactive | inactive | inactive | inactive | inactive | inactive | inactive | inactive | inactive | – | inactive | – | – |
| NCCc1c[nH]c2ccc(O)cc12 | – | – | – | – | – | – | – | – | – | – | – | – | – | – | – | – | – | inactive | > 46 µM and > 20.6 µM | inactive |
| CC(=O)[O][Hg][c]1ccccc1 | 1.26 µM (active) | 2 µM (active) | 0.126 µM (active) | 0.631 µM (active) | 2 µM (active) | inactive | – | inactive | inactive | inactive | inactive | inactive | inactive | inactive | inactive | inactive | 0.0631 µM (active) | inactive | – | – |
| CCCCC(CC)COC(=O)c1ccccc1C(=O)OCC(CC)CCCC (centres undefined) | inactive | inactive | inactive | inactive | inactive | inactive | inactive | inactive | inactive | inactive | inactive | inactive | inactive | inactive | inactive | inactive | – | – | – | – |
| C[C@]12N[C@H](Cc3ccccc31)c1ccccc12 | – | – | – | – | – | – | – | – | – | – | – | – | – | – | – | – | – | inactive | – | inactive |
| COC(C)(C)CCCC(C)C/C=C/C(C)=C/C(=O)OC(C)C (centres undefined) | inactive | inactive | inactive | inactive | inactive | inactive | inactive | inactive | inactive | inactive | inactive | inactive | inactive | inactive | inactive | inactive | inactive | inactive | – | – |
